Tau fibril ThT: inhibitors of human tau fibril formation, thioflavin T binding | actives 2.1% (n = 270,000) | recombinant tau K18 P301L, heparin-induced fibrillization, ThT fluorescence | Potency, µM (top dose mostly 57.4 µM), inactives show top-dose activity, negative = inhibition, actives largely listed as inhibitors; also: nearly all actives have a fitted effect of over 55% in size
Target sequence (P10636 561-689 P618L limits assumed): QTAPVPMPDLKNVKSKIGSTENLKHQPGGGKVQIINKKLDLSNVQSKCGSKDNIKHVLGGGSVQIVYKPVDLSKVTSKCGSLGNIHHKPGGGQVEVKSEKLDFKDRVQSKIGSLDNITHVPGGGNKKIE
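In this qHTS, human K18 P301L tau is incubated with compound and heparin for 6 hr at 37 C, and Thioflavin T fluorescence then reports fibril load.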
KinaseGlo FLuc: counter-screen: inhibitors of Kinase-Glo firefly luciferase | Kinase-Glo luciferase, ATP luminescence, 8 min | Potency, µM (top dose mostly 38.3 µM), without a hit: at the top dose activity change, negative = inhibition, most hits filed as inhibitors | actives 0.28% (n = 200,000) | AID 1379; also: nearly all actives have a fitted effect of over 60% in size
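Compounds were added to a substrate mix at pH 7.2 (50 mM imidazole, 10 uM ATP, within the enzyme's linear range), followed by Kinase-Glo detection reagent; luminescence was measured after 8 minutes at ambient temperature.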
Tau fibril FP: tau fibrillization inhibition (FP). Potency, µM (titrated, usually from 57.7 µM), inactives show at the highest dose activity, negative = inhibition, actives largely listed as inhibitors. actives 0.39% (n = 280,000). AID 1468. K18 P301L tau heparin fibrillization, Alexa594 FP, 6 h; also: nearly all actives have a fitted effect of over 55% in size
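FP of Alexa 594-tau after heparin (20 uM) induction. Substrate: human K18 P301L, 15 uM unlabeled, 0.24 uM labeled. Buffer 100 mM sodium acetate pH 7. 6 hr, 37 C.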
NPSR antag: antagonists of human neuropeptide S receptor cAMP signaling; Q6W5P4; CHO-NPSR cells, cAMP TR-FRET, antagonist mode; Potency, µM (highest dose often 38.3 µM), for inactives: top-dose activity change, negative = inhibition, usual class: inhibitors; actives 1% (n = 220,000); AID 1461; also: nearly all actives have a fitted effect of over 50% in size
Target sequence (Q6W5P4 whole entry, looked up): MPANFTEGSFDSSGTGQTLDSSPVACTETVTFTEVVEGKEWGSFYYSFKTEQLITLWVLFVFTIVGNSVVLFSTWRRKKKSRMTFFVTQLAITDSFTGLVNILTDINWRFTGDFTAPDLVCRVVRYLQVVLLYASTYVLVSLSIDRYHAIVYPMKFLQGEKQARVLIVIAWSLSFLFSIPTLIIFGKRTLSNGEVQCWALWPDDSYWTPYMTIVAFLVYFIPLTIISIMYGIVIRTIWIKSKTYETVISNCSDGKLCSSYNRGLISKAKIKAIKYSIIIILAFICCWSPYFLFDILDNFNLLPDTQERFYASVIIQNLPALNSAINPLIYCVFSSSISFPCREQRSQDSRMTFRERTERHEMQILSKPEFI
Tau fluor cs: counter-screen for tau fibril formation inhibitors; tau K18 P301L (four-repeat tau fragment) Alexa594 fluorescence, heparin fibrillization; Potency, µM (top dose mostly 57.7 µM), for the others: at the highest dose activity change, negative = decrease; actives 0.93% (n = 280,000); also: nearly all actives have a fitted effect of over 55% in size
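Human K18 P301L tau (15 uM unlabeled plus 0.24 uM Alexa 594-labeled, final) in 100 mM sodium acetate pH 7 was mixed with compound and 20 uM heparin and incubated 6 hr at 37 C.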
Active calls of the source: *; ? = inconclusive; . = no result given; ! = not confirmed by another sample; [ ] = remark or other dose. Most compounds without a hit are left out; they make up all but 3.3% or so of the library. Calls follow the shape of the dose curve; as a rule, active = well fitted curve in the direction sought with a large enough effect; inconclusive = small, poorly fitted or top-dose-only effect, or another doubt; inactive = no such curve, though single readings can be large; an effect the other way counts as inactive or inconclusive. % is scaled to controls: 0 for no effect and ±100 for the full control effect; potency is read from the fitted curve at half-maximal effect.

SMILES | Tau fibril ThT | KinaseGlo FLuc | Tau fibril FP | NPSR antag | Tau fluor cs
Cc1noc(C(=O)Nc2ccc3c(c2)OCO3)c1Cl | ? | -12% | 6% | 1%[46.1 µM] | -14%
Cc1ccc(F)cc1NC(=O)CCc1c(C)nn(-c2ccc(N3CCCC3)nn2)c1C | -14% | . | -4% | . | -5%
CCOCCCNc1nc2c(C)cccn2c(=O)c1/C=C1\SC(=S)N(CC(C)C)C1=O | -14% | -6% | 2% | -1%[46.1 µM] | -9%
CO/N=C/c1ccc(N2CCN(C(=O)c3ccc(C)cc3)CC2)c([N+](=O)[O-])c1 | ? | -2% | -1% | -26%[46.1 µM] | -13%
O=C(Nc1ccccc1)c1ccc(NCCc2ccccc2)c([N+](=O)[O-])c1 | -4% | 3% | ? | -7% | -15%
Cc1n[nH]c(=O)nc1Nc1ccc(O)cc1 | -18% | -4% | -9% | -12%[46.1 µM] | -17%
CC(=O)c1cccc(Nc2nc(-c3ccccc3)cs2)c1 | ? | 5% | ? | -21% | 7.9µM*[quencher]
CNc1cc([N+](=O)[O-])ccc1OCc1ccccc1 | 11µM* | . | -4% | -11% | ?
CCCc1ccc(S(=O)(=O)N2CCC(c3nnc(-c4cccc(C)c4)o3)CC2)cc1 | ? | . | -1% | . | -15%
CCCC(C)C(=O)Nc1nc(C)c(-c2csc(Nc3ccc(Cl)cc3)n2)s1 (stereo unspecified) | ? | -3% | 11% | -12%[46.1 µM] | 16µM*[quencher]
O=C(Cn1cc(SCc2c(F)cccc2Cl)c2ccccc21)N1CCCCC1 | -4% | . | -7% | . | -15%
C=CCN1c2ccccc2[C@]23C[C@@H](C(=O)OC)N(S(=O)(=O)c4ccc(C#N)cc4)C2=NC(C(=O)OC)=C(C(=O)OC)[C@H]13 | 3%[11.5 µM] | -2%[7.66 µM] | 0%[11.6 µM] | . | -4%[11.6 µM]
Oc1ccc(Nc2nc(-c3ccc(Cl)cc3)nc3ccccc23)cc1 | 13µM* | . | ? | . | 4µM*[quencher]
O=C1CSC2(C(=O)N(Cc3cccc(C(F)(F)F)c3)c3ccccc32)N1c1ccc(F)c(F)c1 (stereo unspecified) | -7% | . | -2% | . | -24%
O=S(=O)(/N=C(\Sc1ccc(Cl)cc1)c1ccccc1)c1ccccc1 | 35µM* | -8% | ? | -18%[46.1 µM] | -11%
CC(C)(C)/C(O)=C/c1nc2ccccc2oc1=O | -2% | -1% | -6%[2.34 µM] | 11% | -4%
COC(=O)c1sc(NC(=O)c2ccco2)nc1C | -5% | ? | 1% | -16%[46.1 µM] | 8%
COc1ccc(NC(=O)Nc2ccc3c(c2)N(C)C(=O)CS3)cc1Cl | ? | 0% | ? | -27%[46.1 µM] | 6.3µM*[quencher]
Cc1c(CCNC(=O)c2c(F)cccc2F)sc2nc(-c3ccc(F)cc3)nn12 | -1% | . | -11% | . | 1%
O=C(O)c1cc(O)c2c(c1)C(=O)c1cccc(O)c1C2=O | 18µM* | -2% | ? | -28% | 18µM*![quencher]
CCOc1ccccc1CNC(=O)c1sc2ncccc2c1-n1cccc1 | -3% | . | 2% | . | 3%
O=C(O)CCCCCN1C(=O)/C(=C\c2cn(-c3ccccc3)nc2-c2cccs2)SC1=S | 14µM* | . | 8% | -59% | -16%
CCC(C)(C)C1CCC(=NNc2nc3ccccc3[nH]2)CC1 (stereo unspecified) | 16µM* | 1% | ? | -21% | ?
Cn1cc([N+](=O)[O-])c(C(=O)Nc2cc(Oc3ccccc3)cc([N+](=O)[O-])c2)n1 | -13% | -2% | 3% | -32% | ?
Cc1ccc(Sc2c(C)nn(C(=O)COc3ccccc3)c2C)cc1 | -4% | . | 0% | . | -1%
CCOC(=O)C1CCN(Cc2ccccc2C(F)(F)F)CC1 | -2% | -1% | -7% | -21%[46.1 µM] | 4%
CCOc1ccc(CC(=O)Nc2c(C(=O)c3ccc(Cl)cc3)oc3ccccc23)cc1OCC | -13% | . | -11% | . | -29%
Cn1cccc1/C=C1\SC(=S)N(CC(=O)O)C1=O | 11µM* | -3% | -3% | -10% | 0%
CCOC(=O)c1ccc(Nc2ncnc3ccc(C)cc23)cc1 | 0% | -4% | -4% | -6%[46.1 µM] | -8%
Oc1ccc(/C=N/Nc2ccccc2)cc1 | ? | -1% | 15% | -7% | ?

Screens: PubChem BioAssay, National Center for Advancing Translational Sciences (NCATS)
